The record followed here is PubChem BioAssay (NCI).

Compounds without any hit were thinned out: in the full panel of roughly 79,000, 15% have a hit. Values without a mark were called inactive. Active and inactive are the calls of the source. Rule as the data show it: active = growth inhibition above about 70%; inactive = the rest.

Assay [1] in a line: NCI Yeast Anticancer Drug Screen. Data for the rad50 strain (AID 155).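 Also: 0% = growth of vehicle-only cultures of the same strain.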 Conditions: S. cerevisiae rad50 strain growth inhibition, stronger effect = higher value. Put shortly: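 Vehicle-treated cultures provide the reference for the growth inhibition reported for compound-exposed, repair-deficient yeast.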
Assay [2] is described as follows: NCI Yeast Anticancer Drug Screen. Data for the mec2-1 strain (AID 157). As to conditions: S. cerevisiae mec2-1 strain, stronger effect = higher value. An outline of the steps:
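Vehicle-treated cultures served as reference for growth inhibition of compound-exposed mec2-1 yeast.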

Assay [3] in a line: NCI Yeast Anticancer Drug Screen. Data for the sgs1 mgt1 strain (AID 161).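 Also: 0% = growth of cultures given vehicle only.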 Conditions: S. cerevisiae sgs1 mgt1 strain, stronger effect = higher value. Put shortly: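 Read-out: growth inhibition vs vehicle controls. Cells: mutant yeast strain deficient in DNA damage repair.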
Assay [4] can be described thus: NCI Yeast Anticancer Drug Screen. Data for the cln2 rad14 strain (AID 165).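 Also: 0% = growth equal to vehicle treated cultures.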 Conditions: S. cerevisiae cln2 rad14 strain, stronger effect = higher value. An outline of the steps:
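Each compound was tested on cln2 rad14 yeast. Inhibition of growth was calculated against vehicle-exposed controls.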

Assay [5] in a line: NCI Yeast Anticancer Drug Screen. Data for the bub3 strain (AID 167). As to conditions: S. cerevisiae bub3 mutant strain, stronger effect = higher value. An outline of the steps: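 Mutant yeast screening strain plus compound; vehicle-treated cultures serve as the 0% inhibition reference.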
A short description of assay [6]: NCI Yeast Anticancer Drug Screen. Data for the mlh1 rad18 strain (AID 175). Conditions: S. cerevisiae mlh1 rad18 strain growth inhibition, stronger effect = higher value. An outline of the steps:
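Vehicle-treated cultures served as the reference for growth inhibition in a yeast strain carrying DNA damage repair alterations exposed to each compound.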

[7] abbreviates: at 5.0 µM (retest, dose inferred, filed as 0.5).
[8] abbreviates: at 50.0 µM (retest, dose inferred, filed as 5.0).

As to `CCN(CCCl)c1cc(CN(C)C)cc(NC(=O)c2ccc(C(=O)Nc3cccc(N(CCCl)NN)c3)cc2)c1`, the growth inhibition in assay [1] (setting [7]) is -6%; in assay [1] (setting [8]) it was 91% (active); in assay [1] (at 50.0 µM) it was 89.4% (active); in assay [2] (setting [7]) it was -5%; in assay [2] (setting [8]), 98% (active); in assay [2] (at 50.0 µM) it was 98.2% (active). The growth inhibition in assay [3] (setting [7]) was 10%; in assay [3] (setting [8]), 98% (active); in assay [3] (at 50.0 µM), -2.7%; in assay [4] (setting [7]), 1%; in assay [4] (setting [8]) it was 95% (active); in assay [4] (at 50.0 µM), 56.2%. The growth inhibition in assay [5] (setting [7]) was -16%; in assay [5] (setting [8]), 92% (active); in assay [5] (at 50.0 µM), 97.8% (active); in assay [6] (setting [7]), 25%; in assay [6] (setting [8]), 97% (active); in assay [6] (at 50.0 µM), 98.5% (active).

Consider `COP(=S)(OC)N(C)C(=O)Oc1cccc2ccccc12`, for which the growth inhibition was 0% in assay [1] (setting [7]); 27% in assay [1] (setting [8]); 48.5% in assay [1] (at 50.0 µM); -21% in assay [2] (setting [7]); 15% in assay [2] (setting [8]); 39.2% in assay [2] (at 50.0 µM). Further, the growth inhibition was -20% in assay [3] (setting [7]); 57% in assay [3] (setting [8]); 60% in assay [3] (at 50.0 µM); 0% in assay [4] (setting [7]); 10% in assay [4] (setting [8]); 55.5% in assay [4] (at 50.0 µM). The growth inhibition was 9% in assay [5] (setting [7]); 40% in assay [5] (setting [8]); 61.4% in assay [5] (at 50.0 µM); -14% in assay [6] (setting [7]); 77% (active) in assay [6] (setting [8]); 80.8% (active) in assay [6] (at 50.0 µM).

As to `[C-]#[O+].[C-]#[O+].[C-]#[O+].[Cl-].[Ru+2].c1ccc([PH+](CC[PH+](c2ccccc2)c2ccccc2)CC[PH+](c2ccccc2)c2ccccc2)cc1`, the growth inhibition in assay [1] (setting [7]) is 50%; in assay [1] (setting [8]) it was 98% (active); in assay [1] (at 50.0 µM) it was 91% (active); in assay [2] (setting [7]), 45%; in assay [2] (setting [8]), 99% (active); in assay [2] (at 50.0 µM), 92.8% (active). For the same molecule, the growth inhibition in assay [3] (setting [7]) was 55%; in assay [3] (setting [8]), 99% (active); in assay [3] (at 50.0 µM), 93.1% (active); in assay [4] (setting [7]) it was 36%; in assay [4] (setting [8]) it was 97% (active); in assay [4] (at 50.0 µM), 92.2% (active). The growth inhibition was 50% in assay [5] (setting [7]); 98% (active) in assay [5] (setting [8]); 92.4% (active) in assay [5] (at 50.0 µM); 56% in assay [6] (setting [7]); 97% (active) in assay [6] (setting [8]); 91.1% (active) in assay [6] (at 50.0 µM).

Turning to `O=C(OCc1ccccc1)C(C(Cl)c1ccccc1)N(Cc1ccccc1)Cc1ccccc1` (configuration not stated), the growth inhibition in assay [1] (setting [7]) is -2%; in assay [1] (setting [8]), 53%; in assay [1] (at 50.0 µM) it was 90.8% (active); in assay [2] (setting [7]), 3%; in assay [2] (setting [8]), 65%; in assay [2] (at 50.0 µM), 81.2% (active). The growth inhibition in assay [3] (setting [7]) was -1%; in assay [3] (setting [8]), 50%; in assay [3] (at 50.0 µM), 85.5% (active); in assay [4] (setting [7]), 1%; in assay [4] (setting [8]), 53%; in assay [4] (at 50.0 µM) it was 89.8% (active). Moreover, the growth inhibition in assay [5] (setting [7]) is -1%; in assay [5] (setting [8]) it was 49%; in assay [5] (at 50.0 µM), 67.7%; in assay [6] (setting [7]), -1%; in assay [6] (setting [8]), 56%; in assay [6] (at 50.0 µM), 86.5% (active).

For the molecule `CCOC(=O)N(C(=O)c1ccc([As]=O)cc1)C(=O)c1ccc([As]=O)cc1` (configuration not stated), the growth inhibition in assay [1] (setting [7]) is 8%; in assay [1] (setting [8]), 98% (active); in assay [1] (at 50.0 µM), 99.2% (active); in assay [2] (setting [7]), 5%; in assay [2] (setting [8]), 99% (active); in assay [2] (at 50.0 µM), 99.3% (active). Besides, the growth inhibition was 10% in assay [3] (setting [7]); 100% (active) in assay [3] (setting [8]); 99.5% (active) in assay [3] (at 50.0 µM); -4% in assay [4] (setting [7]); 99% (active) in assay [4] (setting [8]); 99% (active) in assay [4] (at 50.0 µM). Besides, the growth inhibition in assay [5] (setting [7]) was 11%; in assay [5] (setting [8]), 99% (active); in assay [5] (at 50.0 µM), 89.3% (active); in assay [6] (setting [7]) it was 6%; in assay [6] (setting [8]) it was 99% (active); in assay [6] (at 50.0 µM), 98.7% (active).

For the molecule `CSCCl`, the growth inhibition was 3% in assay [1] (setting [7]); 51% in assay [1] (setting [8]); 88.2% (active) in assay [1] (at 50.0 µM); 3% in assay [2] (setting [7]); 73% (active) in assay [2] (setting [8]); 94.5% (active) in assay [2] (at 50.0 µM). For the same molecule, the growth inhibition is 4% in assay [3] (setting [7]); 86% (active) in assay [3] (setting [8]); 90% (active) in assay [3] (at 50.0 µM); 11% in assay [4] (setting [7]); 97% (active) in assay [4] (setting [8]); 88.8% (active) in assay [4] (at 50.0 µM). The growth inhibition was 0% in assay [5] (setting [7]); 75% (active) in assay [5] (setting [8]); 97.6% (active) in assay [5] (at 50.0 µM); -6% in assay [6] (setting [7]); 95% (active) in assay [6] (setting [8]); 95% (active) in assay [6] (at 50.0 µM).

For `O=[N+]([O-])O.O=[N+]([O-])O.[NH-]C1CCCCC1[NH-].[Pt+2]` (configuration not stated), the growth inhibition in assay [1] (setting [7]) is 33%; in assay [1] (setting [8]), 96% (active); in assay [1] (at 50.0 µM), 52.1%; in assay [2] (setting [7]), 25%; in assay [2] (setting [8]), 95% (active); in assay [2] (at 50.0 µM), 90.7% (active). Moreover, the growth inhibition is 57% in assay [3] (setting [7]); 100% (active) in assay [3] (setting [8]); 79.5% (active) in assay [3] (at 50.0 µM); 45% in assay [4] (setting [7]); 97% (active) in assay [4] (setting [8]); 86.4% (active) in assay [4] (at 50.0 µM). For the same molecule, the growth inhibition is 56% in assay [5] (setting [7]); 100% (active) in assay [5] (setting [8]); 88.9% (active) in assay [5] (at 50.0 µM); 16% in assay [6] (setting [7]); 75% (active) in assay [6] (setting [8]); 92.3% (active) in assay [6] (at 50.0 µM).

For the molecule `COC1(OC)C(Cl)=C(Cl)C(Cl)=C1Cl`, the growth inhibition is 9% in assay [1] (setting [7]); 95% (active) in assay [1] (setting [8]); 46.4% in assay [1] (at 50.0 µM); -2% in assay [2] (setting [7]); 84% (active) in assay [2] (setting [8]); 46.5% in assay [2] (at 50.0 µM). The growth inhibition in assay [3] (setting [7]) was -1%; in assay [3] (setting [8]), 91% (active); in assay [3] (at 50.0 µM), 75.2% (active); in assay [4] (setting [7]), 0%; in assay [4] (setting [8]), 42%; in assay [4] (at 50.0 µM) it was -9.85%. Also, the growth inhibition is 2% in assay [5] (setting [7]); 89% (active) in assay [5] (setting [8]); 58.8% in assay [5] (at 50.0 µM); 4% in assay [6] (setting [7]); 76% (active) in assay [6] (setting [8]); 78.8% (active) in assay [6] (at 50.0 µM).

Regarding `O=C(c1ccccc1)c1c(CC(O)c2ccncc2)n(C(=O)c2ccccc2)c2ccccc12` (configuration not stated), the growth inhibition in assay [1] (setting [7]) was 18%; in assay [1] (setting [8]), 95% (active); in assay [1] (at 50.0 µM) it was 94% (active); in assay [2] (setting [7]) it was -2%; in assay [2] (setting [8]) it was 96% (active); in assay [2] (at 50.0 µM), 92.5% (active). In addition, the growth inhibition is 8% in assay [3] (setting [7]); 97% (active) in assay [3] (setting [8]); 92.2% (active) in assay [3] (at 50.0 µM); 18% in assay [4] (setting [7]); 96% (active) in assay [4] (setting [8]); 82.7% (active) in assay [4] (at 50.0 µM). Also, the growth inhibition in assay [5] (setting [7]) is -3%; in assay [5] (setting [8]) it was 98% (active); in assay [5] (at 50.0 µM) it was 92.2% (active); in assay [6] (setting [7]), 19%; in assay [6] (setting [8]) it was 95% (active); in assay [6] (at 50.0 µM), 93.8% (active).
